Source: PubChem BioAssay
An excerpt weighted towards active compounds, which were near 21% of everything screened.
Pf growth 48h: Primary qHTS for delayed death inhibitors of the malarial parasite plastid, 48 hour incubation. P. falciparum luciferase growth in erythrocytes, 48 h. AID 504832, 2011. Potency, µM (doses to about 28.7 µM), for the others: top-dose activity change, negative = inhibition, usual class: inhibitors. 310,000 tested, 5.9% active; note: potency is the fitted concentration of half-maximal effect; % is set by controls: 0 for no effect and ±100 for the full control effect
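Cell-based growth assay: transgenic P. falciparum expressing firefly luciferase, cultured in red cells within RPMI 1640 containing 0.5% w/v Albumax, 24 mM bicarbonate and gentamycin. A drop in luciferase activity indicates inhibition.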
Shiga inhibitor: A qHTS for Small Molecule Inhibitors of Shiga Toxin; Vero cells, Shiga toxin protein synthesis inhibition reporter; inhibition, % at 38.7 µM; 290,000 tested, 9.2% active; in the data active = inhibition mostly above about 28%, no sharp cut-off; inactive = mostly below about 43%; note: 0% is about no effect
HCV inhibitor: qHTS Assay for Inhibitors of Hepatitis C Virus (HCV). Potency, µM (doses to about 41.8 µM), for the others: at the highest dose activity change, negative = inhibition, hits mostly inhibitors. Huh7.5.1 HCVcc-Cre infection, luciferase reporter, 44 h. 340,000 tested, 3.4% active; note: potency is the fitted concentration of half-maximal effect; % is set by controls: 0 for no effect and ±100 for the full control effect
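After 44 h co-culture of compound, cells and HCVcc-Cre (~0.5 moi), substrate is added for 15 min at room temperature and luciferase measured over 15 sec. Cells were seeded at 1,000/well and pre-cultured 4 h.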
Pf growth 96h: Primary qHTS for delayed death inhibitors of the malarial parasite plastid, 96 hour incubation; P. falciparum luciferase reporter growth, 96 h; Potency, µM (titrated, usually from 28.7 µM), for the others: top-dose activity change, negative = inhibition, most hits filed as inhibitors; 320,000 tested, 6.9% active; AID 504834, 2011; note: potency is the fitted concentration of half-maximal effect; % is set by controls: 0 for no effect and ±100 for the full control effect
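Infected RBCs, 2% Hct / 0.05% parasitemia final; luciferase-reporter P. falciparum; cpd 96 h, 37 C, 5% CO2; luciferase detection reagent; luminescence.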
AMA1-RON2 inh: qHTS for Inhibitors of AMA1-RON; Towards Development of Antimalarial Drug Lead: Primary Screen; Plasmodium falciparum AMA1 (3D7) - RON2 peptide interaction; AlphaScreen AMA1-biotinylated RON2 peptide binding; Potency, µM (titrated, usually from 58.2 µM), without a hit: at the top dose activity change, negative = inhibition, actives largely listed as inhibitors; 360,000 tested, 0.2% active;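 note: potency is the fitted concentration of half-maximal effect; 0% = vehicle wells and -100% = peptide control; nearly all actives have a fitted effect of over 45% in size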
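AMA1 (3D7) with his tag at 25 nM final met compounds first, then biotinylated RON2 peptide at 25 nM; detection used donor plus acceptor beads, 10 µg/mL apiece, read by AlphaScreen after 30 min at room temperature.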
Cycloheximide cs: Cycloheximide Counterscreen for Small Molecule Inhibitors of Shiga Toxin; cell reporter, cycloheximide protein synthesis inhibition counterscreen; 300,000 tested, 12% active; max response, %; in the data active = max response mostly above about 13%, no sharp cut-off; inactive = mostly below about 14%; note: read at 38.3 µM for the half of the compounds with a filed dose; 0% is about no effect
An asterisk follows results filed as active; i = inactive; ? = inconclusive; nt = not tested or not shown. Unless noted, calls come from the whole dose curve; as a rule, active = well fitted curve in the direction sought with a large enough effect; inconclusive = small, poorly fitted or top-dose-only effect, or another doubt; inactive = no such curve, though single readings can be large; an effect the other way counts as inactive or inconclusive.

SMILES	Pf growth 48h	Shiga inhibitor	HCV inhibitor	Pf growth 96h	AMA1-RON2 inh	Cycloheximide cs
O=C(Nc1cccs1)Nc1c(F)c(F)c(F)c(F)c1F	?	-10	7%	89%	20%	-2
CC(C)(C)OC(=O)N1C[C@H](O)C[C@H]1C(=O)OCC(=O)c1ccc([N+](=O)[O-])cc1	43%	-5	24%	52%	4%	11
COCCNC(=S)Nc1cccc2cnccc12	20%	-9	?	0%	-1%	9
CC(=O)N1N=C(c2ccccc2)CC1c1ccccc1[N+](=O)[O-] (stereo unspecified)	?	-6	7%	-9%	-3%	14
O=C(CN1CCc2ccccc2C1)Nc1cc(S(=O)(=O)N2CCOCC2)ccc1N1CCOCC1	?	6	-3%	13µM*	7%	-1
CCC(C)NC(=O)CSc1nc2cc3c(cc2c(=O)n1Cc1ccco1)OCO3 (stereo unspecified)	-8%	-16	-4%	?	7%	-13
O=C1c2ccccc2C(c2nc3ccccc3[nH]2)N1Cc1ccco1 (stereo unspecified)	nt	nt	nt	nt	10%	nt
CCCCn1nc(C(=O)NCc2ccccc2CN2CCCC2)c2ccccc2c1=O	9.3µM*	nt	?	7.4µM*	-3%	nt
CCNC(=S)NNC(=O)Cn1c(=O)c2c(ncn2CCOC)n(Cc2ccccc2)c1=O	-14%	-6	7%	?	64%	-11
CS(=O)(=O)Nc1ccccc1-c1cccc2nccn12	nt	nt	nt	nt	0%	nt
Cc1cc(-c2ccccc2)nc(N(C)NC(=O)C2CC2)c1S(C)(=O)=O	12%	13	6%	-2%	-28%	16
CSc1ccccc1OCc1cc(C(=O)N2CCN(C)C(c3ccccc3)C2)no1 (stereo unspecified)	nt	nt	?	nt	13%	nt
CC12CCC(C/C1=N\N=C1\NC(=O)/C(=C\c3cccc(Br)c3)S1)C2(C)C (stereo unspecified)	?	-2	-28%	13µM*	11%	-1
CCN(CC)S(=O)(=O)c1cc(NC(=O)c2cc(-c3ccccn3)nc3ccccc23)ccc1C	9.3µM*	-3	14µM*	?	-4%	-2
O=S1(=O)N[C@@H](Cc2ccccc2)COc2cccc(N3CCN(Cc4ccccc4F)CC3)c21	nt	nt	nt	nt	-13%	nt
COc1cccc(OC)c1C(=O)N=c1sc2cc(S(C)(=O)=O)ccc2n1C	-1%	-7	1%	?	-8%	-3
c1ccc(-c2nc(N3CCCCCC3)c3ccccc3n2)nc1	0.83µM*	-5	1.6µM*	nt	-23%	-2
Cc1ccccc1S(=O)(=O)Oc1cccc2c(O)cccc12	6%	29	-12%	-11%	0%	11
CCN(CC)CCC(c1ccc(N(C)C)cc1)c1c(OC)cc(OC)c2c(C)cc(=O)oc12 (stereo unspecified)	nt	-12	nt	nt	nt	-5
Cc1nc(-c2ccccc2)nc2[nH]c(C(C)C)cc(=O)c12	-27%	-4	?	5%	5%	-3
CC(C)(CNCc1ccccc1)NS(=O)(=O)c1ccc(Cl)cc1	nt	nt	14%	nt	-4%	nt
O=C(C1CCC(=O)N(C2CC2)C1)N1CCN(c2cccc(Cl)c2)CC1 (stereo unspecified)	-1%	-6	nt	?	4%	-3
CC(C)(C)NC(=O)c1cc2c(ccc3ccccc32)oc1=O	22%	nt	-14%	106%	8%	27*
NC1=NC[C@H](c2ccccc2)N1CCc1cc(C(F)(F)F)cc(C(F)(F)F)c1	13µM*	-2	?	3.7µM*	-4%	-4
OC[C@@H]1CN(Cc2ccc3c(c2)OCO3)C[C@H](n2cnc3c(NCc4ccncc4)ncnc32)O1	nt	nt	nt	nt	15%	nt
SMILES	Pf growth 48h	Shiga inhibitor	HCV inhibitor	Pf growth 96h	AMA1-RON2 inh	Cycloheximide cs
COc1ccc(/C=C2\CC/C(=C\c3ccc(OC)cc3OC)C2=O)c(OC)c1	?	60*	-17%	?	-4%	26*
CCn1cc(C(=O)NCCCN(CC(C)C)CC(C)C)c(=O)c2cc(S(=O)(=O)N3CCOCC3)ccc21	-4%	-7	7%	?	4%	3
COc1cc(C(CC(=O)N2CCCC2)c2c(OC)cc(OC)c3ccc(=O)oc23)cc(OC)c1OC (stereo unspecified)	13µM*	-12	7%	13µM*	15%	-6
CC(=O)n1cc([C@H]2C=C(C(=O)NCc3ccccc3)O[C@@H](OCCCCO)C2)c2ccccc21	5.9µM*	1	-20%	?	6%	-3
O=[N+]([O-])c1cccc(/C=N/N=C\c2ccccc2)c1	-10%	56*	1%	13µM*	-6%	36*
O=c1c2cc(Cl)ccc2[nH]c(=S)n1Cc1cccs1	13%	-6	?	13µM*	36%	-2
Nc1nc(CN2CCN(c3ccccc3)CC2)nc(N2CCCc3ccccc32)n1	?	19	4%	9.3µM*	-7%	-4
Cc1nn(-c2ccccc2)c2sc(C(=O)NNC(=O)COc3ccccc3)cc12	6%	-4	-26%	11%	54%	-2
O=c1[nH]c(C2CCN(S(=O)(=O)Cc3ccccc3)CC2)nc2c1nnn2Cc1cccc(Cl)c1	?	-9	19%	44%	-14%	-2
COc1ccccc1C(O)c1ncc(-c2cccc3ccccc23)[nH]1 (stereo unspecified)	nt	nt	nt	nt	7%	nt
CCOc1cccc(NC(=O)C2CC(=O)N(C)C(=Nc3ccccc3)S2)c1 (stereo unspecified)	?	-13	-5%	3.7µM*	-18%	-5
O=C(Nc1ccc(C(=O)Nc2ccccc2Cl)cc1)c1cccnc1	-5%	29*	-13%	-11%	3%	19*
O=C(COc1cc2oc(=O)c3c(c2cc1Cl)CCC3)Nc1ccccn1	25%	-3	11%	15%	-14%	2
Cc1cccc(C(=O)NC2CCN(C(=O)NCc3ccccc3)CC2)c1	-11%	-2	1%	229%	-5%	12
O=C(Nc1cccc2ccccc12)c1csc([C@@H]2C[C@H](O)[C@@H](CO)O2)n1	nt	nt	nt	nt	1%	nt
COc1ccc(-c2cc(C(=O)NCc3cccnc3)no2)cc1OC	6%	16	nt	9.3µM*	-4%	-12
CCCOc1ccccc1N1C(=O)CC(N(O)c2ccccc2)C1=O (stereo unspecified)	1%	28	-3%	20%	-8%	14*
Cc1ccc(S(=O)(=O)N2CCN(C(=O)CSc3nncs3)CC2)cc1	16%	17	18%	-5%	-12%	1
Nc1c(C(=O)Nc2ccccc2)sc2nc(-c3cccnc3)ccc12	29%	70*	nt	32%	nt	49*
O=S(=O)(/N=C(/Nc1ccccc1)c1ccccc1O)c1ccccc1	?	24	13%	11%	0%	5
O=C(Nc1ccc(Oc2ccccc2)cc1)c1ccc2nc([C@@H]3O[C@H](CO)[C@H](O)[C@H](O)[C@H]3O)[nH]c2c1	nt	nt	nt	nt	15%	nt
